Results: the supplement of paper PMC10849652
About 7,900 targets were measured; listed, in parts, are those with a hit and a random draw of the rest. About 0.6% of all pairs of compound and target were hits. Unmarked numbers belong to inactive results.

Sequence of UniProt Q9NXW2 (Q9NXW2 whole entry, looked up): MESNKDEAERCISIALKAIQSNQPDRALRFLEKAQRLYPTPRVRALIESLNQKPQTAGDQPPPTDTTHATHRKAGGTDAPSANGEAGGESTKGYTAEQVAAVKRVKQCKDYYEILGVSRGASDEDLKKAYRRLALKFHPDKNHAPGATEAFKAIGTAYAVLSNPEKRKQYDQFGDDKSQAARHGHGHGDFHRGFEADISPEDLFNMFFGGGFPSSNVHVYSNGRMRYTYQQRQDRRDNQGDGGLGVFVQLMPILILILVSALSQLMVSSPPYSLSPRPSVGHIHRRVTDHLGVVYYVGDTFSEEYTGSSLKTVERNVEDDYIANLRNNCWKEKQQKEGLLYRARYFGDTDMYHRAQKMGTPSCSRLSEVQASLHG
Sequence of UniProt P32519 (P32519 whole entry, looked up): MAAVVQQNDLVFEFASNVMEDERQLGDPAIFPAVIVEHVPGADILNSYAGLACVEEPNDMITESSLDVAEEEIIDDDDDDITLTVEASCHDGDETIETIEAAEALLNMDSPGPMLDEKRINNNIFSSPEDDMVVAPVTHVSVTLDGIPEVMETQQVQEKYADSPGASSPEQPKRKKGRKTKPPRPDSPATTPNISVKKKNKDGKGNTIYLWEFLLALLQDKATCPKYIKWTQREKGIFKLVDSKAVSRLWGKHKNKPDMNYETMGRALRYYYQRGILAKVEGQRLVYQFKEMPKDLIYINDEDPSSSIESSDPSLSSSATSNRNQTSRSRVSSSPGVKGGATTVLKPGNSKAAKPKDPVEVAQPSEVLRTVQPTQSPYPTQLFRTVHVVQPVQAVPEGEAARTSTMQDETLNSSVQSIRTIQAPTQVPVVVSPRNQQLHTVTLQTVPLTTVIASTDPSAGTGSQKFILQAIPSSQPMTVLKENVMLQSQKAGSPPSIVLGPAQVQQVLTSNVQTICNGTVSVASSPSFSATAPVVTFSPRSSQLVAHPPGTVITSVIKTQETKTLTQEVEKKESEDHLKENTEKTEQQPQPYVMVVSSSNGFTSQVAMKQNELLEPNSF
Sequence of UniProt O75911 (O75911 whole entry, looked up): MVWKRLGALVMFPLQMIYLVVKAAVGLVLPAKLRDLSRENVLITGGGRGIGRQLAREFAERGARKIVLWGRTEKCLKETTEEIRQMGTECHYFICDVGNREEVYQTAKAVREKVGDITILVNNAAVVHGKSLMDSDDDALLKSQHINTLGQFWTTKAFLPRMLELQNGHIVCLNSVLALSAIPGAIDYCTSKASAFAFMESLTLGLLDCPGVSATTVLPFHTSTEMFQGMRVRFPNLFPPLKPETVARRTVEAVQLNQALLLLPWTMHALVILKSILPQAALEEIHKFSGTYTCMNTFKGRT
Sequence of UniProt Q13409 (Q13409 whole entry, looked up): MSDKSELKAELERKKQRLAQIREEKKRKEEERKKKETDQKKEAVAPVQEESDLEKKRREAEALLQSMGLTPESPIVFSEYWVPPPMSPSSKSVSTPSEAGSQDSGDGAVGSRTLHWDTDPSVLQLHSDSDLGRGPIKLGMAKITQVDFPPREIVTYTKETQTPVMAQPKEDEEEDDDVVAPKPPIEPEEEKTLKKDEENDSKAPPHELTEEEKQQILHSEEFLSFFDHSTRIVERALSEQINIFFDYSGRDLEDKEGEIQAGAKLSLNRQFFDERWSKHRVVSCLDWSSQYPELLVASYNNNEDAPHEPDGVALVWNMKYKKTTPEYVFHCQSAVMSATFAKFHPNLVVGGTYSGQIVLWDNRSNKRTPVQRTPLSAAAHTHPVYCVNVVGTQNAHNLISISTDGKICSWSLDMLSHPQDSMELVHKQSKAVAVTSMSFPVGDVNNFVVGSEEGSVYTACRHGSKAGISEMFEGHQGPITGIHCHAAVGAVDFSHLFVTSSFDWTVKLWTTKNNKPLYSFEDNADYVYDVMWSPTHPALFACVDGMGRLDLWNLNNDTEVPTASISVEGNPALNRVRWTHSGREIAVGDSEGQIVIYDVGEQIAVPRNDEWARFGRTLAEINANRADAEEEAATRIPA
Sequence of UniProt P35222 (P35222 whole entry, looked up): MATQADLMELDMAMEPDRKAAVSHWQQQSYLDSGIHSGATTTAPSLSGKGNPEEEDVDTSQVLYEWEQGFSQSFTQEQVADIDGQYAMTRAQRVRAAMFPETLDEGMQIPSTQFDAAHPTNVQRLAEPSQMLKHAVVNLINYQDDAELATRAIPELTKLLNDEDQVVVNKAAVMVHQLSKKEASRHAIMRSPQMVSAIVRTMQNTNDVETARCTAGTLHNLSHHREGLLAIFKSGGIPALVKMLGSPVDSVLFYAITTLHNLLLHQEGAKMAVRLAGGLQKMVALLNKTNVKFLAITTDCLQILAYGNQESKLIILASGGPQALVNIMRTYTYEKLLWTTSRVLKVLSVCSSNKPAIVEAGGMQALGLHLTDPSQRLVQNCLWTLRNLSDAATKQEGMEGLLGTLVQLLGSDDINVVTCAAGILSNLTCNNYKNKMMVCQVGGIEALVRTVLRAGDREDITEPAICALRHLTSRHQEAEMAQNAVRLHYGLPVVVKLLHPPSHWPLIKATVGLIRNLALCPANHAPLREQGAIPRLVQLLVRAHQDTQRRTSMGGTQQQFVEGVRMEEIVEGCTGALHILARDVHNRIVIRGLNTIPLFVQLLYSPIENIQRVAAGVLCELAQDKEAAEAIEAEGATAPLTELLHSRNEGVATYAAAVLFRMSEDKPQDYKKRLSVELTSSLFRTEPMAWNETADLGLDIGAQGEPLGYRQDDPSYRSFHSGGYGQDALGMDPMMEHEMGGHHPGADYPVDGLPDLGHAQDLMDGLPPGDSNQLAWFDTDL
Sequence of UniProt Q8N8J7 (Q8N8J7 whole entry, looked up): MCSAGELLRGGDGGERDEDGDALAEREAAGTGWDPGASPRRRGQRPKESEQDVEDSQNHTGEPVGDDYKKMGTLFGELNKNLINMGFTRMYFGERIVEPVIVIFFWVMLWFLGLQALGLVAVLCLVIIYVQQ
Sequence of UniProt Q8N5C7 (Q8N5C7 whole entry, looked up): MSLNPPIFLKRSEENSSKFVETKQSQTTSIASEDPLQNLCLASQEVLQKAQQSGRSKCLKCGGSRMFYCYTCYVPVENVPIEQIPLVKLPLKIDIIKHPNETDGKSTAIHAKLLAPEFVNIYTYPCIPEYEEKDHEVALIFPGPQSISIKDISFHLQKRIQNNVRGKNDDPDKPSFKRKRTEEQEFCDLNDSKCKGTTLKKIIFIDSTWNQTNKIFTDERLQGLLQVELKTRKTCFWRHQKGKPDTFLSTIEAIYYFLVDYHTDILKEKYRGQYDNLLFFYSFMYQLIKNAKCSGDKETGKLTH
Sequence of UniProt Q9NWS6 (Q9NWS6 whole entry, looked up): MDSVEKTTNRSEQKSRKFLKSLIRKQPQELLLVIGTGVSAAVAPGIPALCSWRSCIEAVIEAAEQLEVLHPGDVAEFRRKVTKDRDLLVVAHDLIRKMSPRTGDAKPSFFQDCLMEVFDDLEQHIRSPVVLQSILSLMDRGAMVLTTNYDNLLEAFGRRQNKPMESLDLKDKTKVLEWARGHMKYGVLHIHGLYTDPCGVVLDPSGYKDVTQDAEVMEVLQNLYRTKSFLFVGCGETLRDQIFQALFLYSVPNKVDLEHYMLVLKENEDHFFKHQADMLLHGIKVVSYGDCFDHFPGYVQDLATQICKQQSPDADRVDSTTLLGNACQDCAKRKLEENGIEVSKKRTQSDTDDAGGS
Sequence of UniProt Q6P3W2 (Q6P3W2 whole entry, looked up): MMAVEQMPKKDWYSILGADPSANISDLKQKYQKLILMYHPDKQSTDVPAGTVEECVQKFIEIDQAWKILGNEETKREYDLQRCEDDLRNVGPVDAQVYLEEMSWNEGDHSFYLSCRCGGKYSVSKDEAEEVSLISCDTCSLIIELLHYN
Sequence of UniProt Q96F86 (Q96F86 whole entry, looked up): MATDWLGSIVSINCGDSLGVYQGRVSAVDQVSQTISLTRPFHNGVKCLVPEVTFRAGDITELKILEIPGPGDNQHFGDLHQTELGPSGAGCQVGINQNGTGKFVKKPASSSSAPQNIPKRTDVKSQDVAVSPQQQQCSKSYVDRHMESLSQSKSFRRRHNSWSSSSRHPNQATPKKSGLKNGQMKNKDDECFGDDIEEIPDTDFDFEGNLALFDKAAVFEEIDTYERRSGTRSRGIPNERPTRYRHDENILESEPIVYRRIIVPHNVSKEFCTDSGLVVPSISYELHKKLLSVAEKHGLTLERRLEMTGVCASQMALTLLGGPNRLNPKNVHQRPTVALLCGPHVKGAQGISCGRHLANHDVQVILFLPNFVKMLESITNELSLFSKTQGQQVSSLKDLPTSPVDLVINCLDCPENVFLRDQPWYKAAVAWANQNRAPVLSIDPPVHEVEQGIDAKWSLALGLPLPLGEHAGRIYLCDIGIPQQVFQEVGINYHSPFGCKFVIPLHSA
Sequence of UniProt P25685 (P25685 whole entry, looked up): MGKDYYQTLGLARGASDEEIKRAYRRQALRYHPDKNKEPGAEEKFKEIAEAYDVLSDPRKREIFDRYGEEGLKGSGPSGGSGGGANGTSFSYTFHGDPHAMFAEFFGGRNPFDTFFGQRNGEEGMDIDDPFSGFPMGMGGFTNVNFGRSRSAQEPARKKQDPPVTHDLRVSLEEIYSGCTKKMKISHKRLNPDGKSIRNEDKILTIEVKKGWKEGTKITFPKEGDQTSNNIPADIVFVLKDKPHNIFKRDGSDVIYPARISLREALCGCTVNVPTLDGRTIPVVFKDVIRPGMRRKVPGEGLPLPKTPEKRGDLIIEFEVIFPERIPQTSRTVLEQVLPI
Sequence of UniProt Q8NBI2 (Q8NBI2 whole entry, looked up): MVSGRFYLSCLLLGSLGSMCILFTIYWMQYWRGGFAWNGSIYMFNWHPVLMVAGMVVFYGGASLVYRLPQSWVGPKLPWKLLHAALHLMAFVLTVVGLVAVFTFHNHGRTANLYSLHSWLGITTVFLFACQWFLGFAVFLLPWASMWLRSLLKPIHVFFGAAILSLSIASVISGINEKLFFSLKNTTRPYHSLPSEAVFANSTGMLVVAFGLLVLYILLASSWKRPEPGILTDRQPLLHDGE

These targets were tested with CN1CC[C@H](c2c(O)cc(O)c3c(=O)cc(-c4ccccc4Cl)oc23)[C@H](O)C1 [alvocidib] (assay: log2 fold change, soluble protein after heating vs DMSO (PISA); higher = thermal stabilisation; K562 cells, 10 uM, 30 min; active = over 0.2 and 3.5 SD of the protein, either way, in both replicates (recomputed)).
Method in brief: (§1)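 K562 cells at 2×10^6 cells/mL were given 10 μM compound for 30 min. Aliquots then went through 3 min of heating across 48°C-58°C, were pooled, and were extracted in PBS with 0.5% NP-40 at 4°C, and the supernatant after 21,000xg for 90 min was quantified by TMTpro 16plex LC-MS/MS with channel sums equalised. Thermal stability relative to control samples, from duplicates, is given as log2 fold change.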
Work on FAM160B1 (UniProt Q5W0V3) yielded a log2 fold change of -0.138.
For EDC3 (UniProt Q96F86), the log2 fold change was -0.021.
For DSN1 (UniProt Q9H410), the log2 fold change was -0.164.
Target DNAJB1 (UniProt P25685) has a log2 fold change of -0.094.
EEF2K (UniProt O00418) gave a log2 fold change of 0.194.
Target CYB561A3 isoform 2 (UniProt Q8NBI2) has a log2 fold change of -0.043.
Work on DNAJB12 (UniProt Q9NXW2) yielded a log2 fold change of -0.006.
For DYNC1I2 isoform 2 (UniProt Q13409), the log2 fold change was 0.
DDB1 (UniProt Q16531) showed a log2 fold change of 0.004.
Target FAM3A (UniProt P98173) has a log2 fold change of -0.027.
EXOSC10 (UniProt Q01780) gave a log2 fold change of 0.092.
In the case of EEF1A1 (UniProt P68104), the log2 fold change is reported as -0.885 (active).
With FAM118B (UniProt Q9BPY3) the log2 fold change was -0.142.
CTSZ (UniProt Q9UBR2) gave a log2 fold change of -0.008.
For DOCK8 (UniProt Q8NF50), the log2 fold change was 0.149.
DNAJC24 (UniProt Q6P3W2) gave a log2 fold change of -0.038.
DHRS3 (UniProt O75911) showed a log2 fold change of 0.001.
With EIF2AK3 (UniProt Q9NZJ5) the log2 fold change was 0.045.
Target ELAC1 (UniProt Q9H777) has a log2 fold change of 0.051.
With EIF4G3 isoform 3 (UniProt O43432) the log2 fold change was -0.018.
FAM118A (UniProt Q9NWS6) showed a log2 fold change of -0.168.
DTWD1 (UniProt Q8N5C7) showed a log2 fold change of -0.122.
In the case of DOLPP1 (UniProt Q86YN1), the log2 fold change is reported as -0.059.
With DNAH11 (UniProt Q96DT5) the log2 fold change was 0.517.
For FAM193B (UniProt Q96PV7), the log2 fold change was -0.32.
DYNC1LI2 (UniProt O43237) showed a log2 fold change of 0.258.
DAXX (UniProt Q9UER7) was tested, and the log2 fold change was 0.
DENND10 (UniProt Q8TCE6) showed a log2 fold change of 0.
DLD (UniProt P09622) showed a log2 fold change of 0.026.
CWF19L2 (UniProt Q2TBE0) was tested, and the log2 fold change was 0.081.
In the case of ELF1 (UniProt P32519), the log2 fold change is reported as -0.101.
Work on DYRK1A isoform 2 (UniProt Q13627) yielded a log2 fold change of -0.135.
EIF4E2 (UniProt O60573) showed a log2 fold change of -0.052.
With FAM241A (UniProt Q8N8J7) the log2 fold change was -0.046.
CTSH (UniProt P09668) showed a log2 fold change of 0.038.
CTNNB1 (UniProt P35222) showed a log2 fold change of 0.037.

Each target was assayed with CN1CCc2c(c3ccccc3n2Cc2ccc(C(=O)NO)cc2)C1 [Tubastatin A] in the same assay as above.
Method in brief: as §1
FAM207A (UniProt Q9NSI2) showed a log2 fold change of 0.106.
FAM160B1 (UniProt Q5W0V3) gave a log2 fold change of 0.
With EDC3 (UniProt Q96F86) the log2 fold change was 0.053.
With DSN1 (UniProt Q9H410) the log2 fold change was 0.082.
For DNAJB1 (UniProt P25685), the log2 fold change was -0.001.
Target CYB561A3 isoform 2 (UniProt Q8NBI2) has a log2 fold change of 0.047.
DNAJB12 (UniProt Q9NXW2) gave a log2 fold change of -0.006.
In the case of DYNC1I2 isoform 2 (UniProt Q13409), the log2 fold change is reported as -0.028.
Target DDB1 (UniProt Q16531) has a log2 fold change of -0.025.
Target FAM3A (UniProt P98173) has a log2 fold change of 0.045.
For EXOSC10 (UniProt Q01780), the log2 fold change was 0.143.
Target ENTPD7 (UniProt Q9NQZ7) has a log2 fold change of 0.064.
For EEF1A1 (UniProt P68104), the log2 fold change was -0.096.
With FAM118B (UniProt Q9BPY3) the log2 fold change was 0.019.
For CTSZ (UniProt Q9UBR2), the log2 fold change was -0.056.
DOCK8 (UniProt Q8NF50) showed a log2 fold change of 0.166.
For DNAJC24 (UniProt Q6P3W2), the log2 fold change was -0.094.
DHRS3 (UniProt O75911) showed a log2 fold change of -0.042.
Target EIF2AK3 (UniProt Q9NZJ5) has a log2 fold change of 0.039.
EIF4G3 isoform 3 (UniProt O43432) gave a log2 fold change of -0.016.
FAM118A (UniProt Q9NWS6) was tested, and the log2 fold change was 0.029.
With DTWD1 (UniProt Q8N5C7) the log2 fold change was -0.014.
DOLPP1 (UniProt Q86YN1) gave a log2 fold change of -0.066.
For DNAH11 (UniProt Q96DT5), the log2 fold change was -0.083.
With FAM193B (UniProt Q96PV7) the log2 fold change was -0.007.
In the case of DYNC1LI2 (UniProt O43237), the log2 fold change is reported as 0.033.
In the case of DAXX (UniProt Q9UER7), the log2 fold change is reported as 0.122.
Work on DENND10 (UniProt Q8TCE6) yielded a log2 fold change of 0.007.
DLD (UniProt P09622) showed a log2 fold change of -0.029.
CWF19L2 (UniProt Q2TBE0) gave a log2 fold change of -0.079.
ELF1 (UniProt P32519) gave a log2 fold change of 0.075.
DYRK1A isoform 2 (UniProt Q13627) gave a log2 fold change of 0.058.
EIF4E2 (UniProt O60573) was tested, and the log2 fold change was 0.07.
Work on FAM241A (UniProt Q8N8J7) yielded a log2 fold change of -0.035.
CTSH (UniProt P09668) was tested, and the log2 fold change was 0.017.
Work on CYP24A1 (UniProt Q07973) yielded a log2 fold change of 0.365.
Target CTNNB1 (UniProt P35222) has a log2 fold change of 0.148.
